Laboratory results reported in the supplement of paper PMC10849652.
Targets with a hit are over-represented here; the source holds about 8,800 in all. About 0.5% of all pairs of compound and target were hits.

Experiments:
Test in all cases: log2 fold change, soluble protein after heating vs DMSO (PISA); higher = thermal stabilisation; K562 lysate, 10 uM; active = over 0.2 and 3.5 SD of the protein, either way, in both replicates (recomputed)
[1] = compound: NCC(=O)Nc1ccc(-n2nc(C(F)(F)F)cc2-c2ccc3c(ccc4ccccc43)c2)cc1
In short: (§1)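 The values are log-two fold changes in thermal stability compared with solvent controls and come from duplicates. They were obtained by TMTpro 16plex LC-MS/MS, with channel sums equalised, on the supernatant after 21,000xg for 90 min. That supernatant came from crude K562 extract at 1 mg/mL protein treated with 10 μM compound for 30 min, heated for 3 min across 48°C-58°C, pooled and brought to 0.5% NP-40 at 4°C.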

vorinostat = compound: O=C(CCCCCCC(=O)Nc1ccccc1)NO [vorinostat]
In short: as §1

silmitasertib = compound: O=C(O)c1ccc2c(c1)nc(Nc1cccc(Cl)c1)c1ccncc12 [silmitasertib]
In short: as §1

[2] = compound: O=C1NC(=O)C(c2cnc3ccccn23)=C1c1cn2c3c(cc(F)cc13)CN(C(=O)N1CCCCC1)CC2
In short: as §1

entospletinib = compound: c1cn2cc(-c3ccc4cn[nH]c4c3)nc(Nc3ccc(N4CCOCC4)cc3)c2n1 [entospletinib]
In short: as §1

Measured: log2 fold change

TCP11L1 (UniProt Q9NUJ3)
inactive: [1] 0 | silmitasertib -0.043 | [2] 0.006 | entospletinib 0.019
active: vorinostat -0.317

TCF3 (UniProt X6REB3)
inactive: [1] -0.257

TOPBP1 (UniProt Q92547)
inactive: [1] 0.032 | silmitasertib 0.019 | [2] -0.074 | entospletinib 0.028
active: vorinostat -0.387

TJP1 (UniProt G3V1L9)
active: vorinostat -0.484
inactive: [1] -0.044 | silmitasertib -0.061 | [2] 0.127

TTC4 (UniProt O95801)
active: vorinostat -0.498
inactive: [1] 0.013 | silmitasertib 0.022 | [2] -0.009 | entospletinib 0

TRAPPC9 isoform 2 (UniProt Q96Q05)
inactive: [1] 0.005 | silmitasertib 0.046 | [2] 0 | entospletinib -0.049
active: vorinostat -0.375

TLE3 isoform 4 (UniProt Q04726)
inactive: [1] 0.011 | vorinostat 0.047 | silmitasertib -0.052 | [2] -0.018 | entospletinib -0.009

UBA1 (UniProt P22314)
active: vorinostat -0.371
inactive: [1] 0.018 | silmitasertib 0.01 | [2] -0.003 | entospletinib 0.02

TOR3A (UniProt Q9H497)
inactive: [1] 0.011 | vorinostat 0.048 | silmitasertib -0.002 | [2] -0.016 | entospletinib 0.02

TSPAN13 (UniProt O95857)
inactive: [1] -0.024 | vorinostat 0.104 | silmitasertib -0.008 | [2] 0.008 | entospletinib -0.015

TDRKH (UniProt Q9Y2W6)
inactive: [1] -0.031 | vorinostat -0.223 | silmitasertib 0.024 | [2] -0.052 | entospletinib 0.056

TTC27 (UniProt Q6P3X3)
inactive: [1] -0.027 | silmitasertib 0.053 | [2] -0.06 | entospletinib -0.002
active: vorinostat -0.403

TRADD (UniProt Q15628)
inactive: [1] 0.034 | vorinostat -0.284 | silmitasertib 0.021 | [2] -0.029 | entospletinib 0.059

TBL2 (UniProt Q9Y4P3)
active: vorinostat -0.292
inactive: [1] -0.035 | silmitasertib -0.007 | [2] -0.035 | entospletinib 0.02

TBC1D8B (UniProt Q0IIM8)
inactive: [1] 0.036 | vorinostat 0.147 | silmitasertib -0.037 | [2] 0.011 | entospletinib 0.131

TTC5 (UniProt Q8N0Z6)
active: vorinostat -0.257
inactive: [1] -0.003 | silmitasertib -0.029 | [2] -0.018 | entospletinib 0.051

UBL5 (UniProt Q9BZL1)
inactive: [1] -0.027 | vorinostat -0.078 | silmitasertib 0.065 | [2] 0.077 | entospletinib -0.049

TUBA3C (UniProt P0DPH7)
active: vorinostat -0.913
inactive: [1] 0 | silmitasertib 0.017 | [2] -0.008 | entospletinib -0.007

TPM3 isoform 3 (UniProt P06753)
inactive: [1] -0.111 | vorinostat 0.048 | silmitasertib -0.047 | [2] -0.15 | entospletinib -0.024

TRIM65 (UniProt Q6PJ69)
inactive: [1] 0.018 | vorinostat -0.094 | silmitasertib -0.006 | [2] 0.002 | entospletinib -0.009

TFAP4 (UniProt Q01664)
inactive: [1] 0.005 | vorinostat 0.051 | silmitasertib -0.196 | [2] 0.01 | entospletinib -0.086

TMOD1 (UniProt P28289)
inactive: [1] 0.005 | silmitasertib 0.02 | [2] -0.005 | entospletinib 0.01
active: vorinostat -0.312

TPP2 (UniProt P29144)
inactive: [1] -0.015 | vorinostat -0.121 | silmitasertib 0.02 | [2] -0.011 | entospletinib 0.003

TCF3 (UniProt P15923)
Chain of UniProt P15923 (P15923 whole entry, looked up): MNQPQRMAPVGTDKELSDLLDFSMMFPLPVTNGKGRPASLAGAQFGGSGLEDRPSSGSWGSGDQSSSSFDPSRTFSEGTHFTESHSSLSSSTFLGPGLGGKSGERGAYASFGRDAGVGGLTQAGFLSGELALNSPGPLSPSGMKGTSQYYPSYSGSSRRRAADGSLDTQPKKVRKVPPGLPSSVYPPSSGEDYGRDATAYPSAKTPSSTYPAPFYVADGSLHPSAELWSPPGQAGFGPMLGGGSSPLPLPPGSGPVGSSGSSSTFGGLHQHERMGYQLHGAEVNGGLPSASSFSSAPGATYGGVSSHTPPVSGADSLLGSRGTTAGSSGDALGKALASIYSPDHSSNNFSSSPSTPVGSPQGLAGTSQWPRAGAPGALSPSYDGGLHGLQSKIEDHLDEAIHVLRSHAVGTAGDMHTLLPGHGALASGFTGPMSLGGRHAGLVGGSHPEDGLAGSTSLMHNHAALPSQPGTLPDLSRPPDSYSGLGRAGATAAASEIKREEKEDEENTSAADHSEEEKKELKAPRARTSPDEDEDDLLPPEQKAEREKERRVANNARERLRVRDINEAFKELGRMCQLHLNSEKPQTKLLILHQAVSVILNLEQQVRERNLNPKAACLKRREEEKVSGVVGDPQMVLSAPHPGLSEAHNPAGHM
inactive: [1] -0.007 | vorinostat -0.141 | silmitasertib -0.031 | [2] 0 | entospletinib -0.03

TEX30 (UniProt Q5JUR7)
Chain of UniProt Q5JUR7 (Q5JUR7 whole entry, looked up): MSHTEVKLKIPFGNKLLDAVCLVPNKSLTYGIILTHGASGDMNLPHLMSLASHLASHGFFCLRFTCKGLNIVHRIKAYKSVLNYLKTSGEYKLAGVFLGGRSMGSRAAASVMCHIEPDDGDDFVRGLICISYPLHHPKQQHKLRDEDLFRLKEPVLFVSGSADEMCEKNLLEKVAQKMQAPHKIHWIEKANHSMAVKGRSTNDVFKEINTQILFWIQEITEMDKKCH
active: vorinostat -0.534
inactive: [1] 0.035 | silmitasertib 0.041 | [2] -0.006 | entospletinib 0.001

TK1 (UniProt K7ERV3)
inactive: [1] -0.018 | vorinostat 0.086 | silmitasertib 0.01 | [2] -0.014 | entospletinib -0.013

TSFM (UniProt P43897)
active: vorinostat -0.261
inactive: [1] 0.002 | silmitasertib 0.043 | [2] 0.035 | entospletinib -0.014

TNKS (UniProt O95271)
Chain of UniProt O95271 (O95271 whole entry, looked up): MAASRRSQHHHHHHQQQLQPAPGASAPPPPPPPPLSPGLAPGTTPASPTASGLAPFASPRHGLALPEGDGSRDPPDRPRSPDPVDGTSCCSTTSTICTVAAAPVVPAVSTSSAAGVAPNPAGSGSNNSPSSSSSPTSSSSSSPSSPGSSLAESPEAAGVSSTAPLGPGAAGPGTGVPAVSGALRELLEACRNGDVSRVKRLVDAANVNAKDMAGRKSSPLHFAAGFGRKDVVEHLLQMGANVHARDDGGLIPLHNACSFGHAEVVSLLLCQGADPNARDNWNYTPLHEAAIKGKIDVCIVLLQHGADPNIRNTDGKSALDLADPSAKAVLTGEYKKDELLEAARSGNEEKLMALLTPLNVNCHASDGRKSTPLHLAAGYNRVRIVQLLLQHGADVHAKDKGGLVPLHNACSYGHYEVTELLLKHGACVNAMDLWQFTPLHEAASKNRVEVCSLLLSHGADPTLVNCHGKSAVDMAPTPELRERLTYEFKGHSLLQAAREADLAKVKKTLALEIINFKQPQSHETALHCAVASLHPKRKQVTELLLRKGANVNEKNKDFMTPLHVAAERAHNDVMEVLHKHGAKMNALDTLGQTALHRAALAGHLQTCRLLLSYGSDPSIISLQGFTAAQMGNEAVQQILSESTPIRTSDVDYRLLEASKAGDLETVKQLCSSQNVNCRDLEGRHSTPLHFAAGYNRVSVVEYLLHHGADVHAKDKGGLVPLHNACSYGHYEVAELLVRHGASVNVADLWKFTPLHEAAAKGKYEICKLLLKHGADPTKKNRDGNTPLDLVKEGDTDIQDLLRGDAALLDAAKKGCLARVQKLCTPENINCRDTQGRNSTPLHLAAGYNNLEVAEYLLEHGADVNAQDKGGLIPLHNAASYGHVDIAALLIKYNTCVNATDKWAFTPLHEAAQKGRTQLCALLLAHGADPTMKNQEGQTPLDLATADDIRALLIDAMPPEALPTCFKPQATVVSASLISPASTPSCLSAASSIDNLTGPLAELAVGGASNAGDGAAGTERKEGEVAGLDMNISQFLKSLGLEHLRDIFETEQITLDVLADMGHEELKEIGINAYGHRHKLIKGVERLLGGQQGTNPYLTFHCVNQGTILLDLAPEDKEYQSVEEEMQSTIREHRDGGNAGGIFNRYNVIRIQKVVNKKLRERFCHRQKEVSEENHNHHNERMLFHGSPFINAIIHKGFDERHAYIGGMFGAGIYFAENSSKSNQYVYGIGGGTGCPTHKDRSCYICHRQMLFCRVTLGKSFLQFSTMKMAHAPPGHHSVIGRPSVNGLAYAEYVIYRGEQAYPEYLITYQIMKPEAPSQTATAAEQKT
inactive: [1] -0.009 | vorinostat -0.1 | silmitasertib 0.06 | [2] -0.001 | entospletinib -0.085

TOE1 (UniProt Q96GM8)
inactive: [1] -0.003 | silmitasertib 0.041 | [2] 0.002 | entospletinib 0.043
active: vorinostat -0.359

TUBB2A (UniProt Q13885)
active: vorinostat -0.759
inactive: [1] 0.034 | silmitasertib 0.016 | [2] -0.004 | entospletinib -0.012

TBRG4 (UniProt Q969Z0)
inactive: [1] 0.017 | vorinostat -0.238 | silmitasertib 0.034 | [2] 0.008 | entospletinib 0.042

TIMM44 (UniProt O43615)
inactive: [1] 0.045 | silmitasertib 0.015 | [2] 0.029 | entospletinib -0.026
active: vorinostat 0.245

TECR (UniProt Q9NZ01)
Chain of UniProt Q9NZ01 (Q9NZ01 whole entry, looked up): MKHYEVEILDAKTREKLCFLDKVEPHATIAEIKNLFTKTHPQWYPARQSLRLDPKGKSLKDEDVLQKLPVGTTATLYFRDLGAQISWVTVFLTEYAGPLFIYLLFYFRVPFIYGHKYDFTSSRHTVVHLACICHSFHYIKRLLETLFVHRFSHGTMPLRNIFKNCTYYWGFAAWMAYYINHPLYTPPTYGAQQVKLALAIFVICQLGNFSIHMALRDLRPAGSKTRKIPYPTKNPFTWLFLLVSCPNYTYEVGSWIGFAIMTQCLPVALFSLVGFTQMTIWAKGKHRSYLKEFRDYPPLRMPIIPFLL
inactive: [1] -0.031 | vorinostat 0.024 | silmitasertib 0.076 | [2] 0.032 | entospletinib 0.033

TUBB3 (UniProt Q13509)
inactive: [1] -0.012 | silmitasertib 0.04 | [2] 0.006 | entospletinib -0.002
active: vorinostat -0.688

TLK2 isoform 2 (UniProt Q86UE8)
inactive: [1] 0.019 | vorinostat -0.24 | silmitasertib 0.057 | [2] 0.118 | entospletinib -0.135

TLK1 isoform 2 (UniProt Q9UKI8)
inactive: [1] 0.001 | silmitasertib 0.117 | [2] 0.156 | entospletinib 0.04
active: vorinostat -0.369

TRIM33 (UniProt H0Y612)
inactive: [1] -0.039 | silmitasertib 0.061 | [2] 0.03 | entospletinib 0.084
active: vorinostat -0.335

TUBB1 (UniProt Q9H4B7)
active: vorinostat -0.326
inactive: [1] -0.038 | silmitasertib -0.003 | [2] 0.033 | entospletinib 0.011

UBE2L6 (UniProt O14933)
Chain of UniProt O14933 (O14933 whole entry, looked up): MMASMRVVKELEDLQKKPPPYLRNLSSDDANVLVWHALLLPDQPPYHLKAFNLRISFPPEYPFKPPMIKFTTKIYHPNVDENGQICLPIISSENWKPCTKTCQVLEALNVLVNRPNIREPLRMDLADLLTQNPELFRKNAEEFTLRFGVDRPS
inactive: [1] -0.071 | silmitasertib 0.037 | [2] 0 | entospletinib -0.011
active: vorinostat -0.477

TMEM161B (UniProt Q8NDZ6)
inactive: [1] -0.084 | vorinostat 0.225 | silmitasertib 0 | [2] 0.019 | entospletinib -0.026

TK1 (UniProt P04183)
inactive: [1] 0.04 | vorinostat -0.028 | silmitasertib -0.001 | [2] 0.014 | entospletinib 0.035

UBE3C (UniProt Q15386)
inactive: [1] -0.009 | silmitasertib -0.001 | [2] 0 | entospletinib 0.05
active: vorinostat -0.479

TRAF2 isoform 2 (UniProt Q12933)
inactive: [1] 0.014 | silmitasertib 0.024 | [2] 0.031 | entospletinib 0.005
active: vorinostat -0.269

UBAP2 (UniProt Q5T6F2)
inactive: [1] 0.031 | vorinostat 0.03 | silmitasertib -0.007 | [2] 0 | entospletinib -0.013

TTL (UniProt Q8NG68)
Chain of UniProt Q8NG68 (Q8NG68 whole entry, looked up): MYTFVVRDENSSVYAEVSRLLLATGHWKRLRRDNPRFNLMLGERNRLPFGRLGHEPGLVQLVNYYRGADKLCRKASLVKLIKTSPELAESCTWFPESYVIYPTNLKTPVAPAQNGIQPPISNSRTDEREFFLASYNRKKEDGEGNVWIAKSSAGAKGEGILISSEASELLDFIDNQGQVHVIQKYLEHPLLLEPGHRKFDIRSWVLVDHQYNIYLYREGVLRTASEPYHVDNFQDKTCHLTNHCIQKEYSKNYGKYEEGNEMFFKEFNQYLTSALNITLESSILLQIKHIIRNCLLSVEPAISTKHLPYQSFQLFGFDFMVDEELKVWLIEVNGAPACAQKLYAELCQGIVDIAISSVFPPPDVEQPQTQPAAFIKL
active: vorinostat -0.376
inactive: [1] -0.027 | silmitasertib 0.021 | [2] 0.057 | entospletinib 0.138

TPM1 isoform 4 (UniProt P09493)
Chain of UniProt P09493 (P09493 whole entry, looked up): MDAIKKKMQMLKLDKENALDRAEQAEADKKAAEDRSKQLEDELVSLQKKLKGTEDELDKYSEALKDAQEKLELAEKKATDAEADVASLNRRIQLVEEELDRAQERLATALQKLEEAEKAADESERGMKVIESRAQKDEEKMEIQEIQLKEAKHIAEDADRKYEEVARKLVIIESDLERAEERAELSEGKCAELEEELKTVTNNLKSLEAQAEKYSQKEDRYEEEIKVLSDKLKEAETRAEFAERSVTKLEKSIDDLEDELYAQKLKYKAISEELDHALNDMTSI
inactive: [1] -0.053 | vorinostat 0.052 | silmitasertib -0.03 | [2] -0.041 | entospletinib 0.006

TMEM87A (UniProt Q8NBN3)
Chain of UniProt Q8NBN3 (Q8NBN3 whole entry, looked up): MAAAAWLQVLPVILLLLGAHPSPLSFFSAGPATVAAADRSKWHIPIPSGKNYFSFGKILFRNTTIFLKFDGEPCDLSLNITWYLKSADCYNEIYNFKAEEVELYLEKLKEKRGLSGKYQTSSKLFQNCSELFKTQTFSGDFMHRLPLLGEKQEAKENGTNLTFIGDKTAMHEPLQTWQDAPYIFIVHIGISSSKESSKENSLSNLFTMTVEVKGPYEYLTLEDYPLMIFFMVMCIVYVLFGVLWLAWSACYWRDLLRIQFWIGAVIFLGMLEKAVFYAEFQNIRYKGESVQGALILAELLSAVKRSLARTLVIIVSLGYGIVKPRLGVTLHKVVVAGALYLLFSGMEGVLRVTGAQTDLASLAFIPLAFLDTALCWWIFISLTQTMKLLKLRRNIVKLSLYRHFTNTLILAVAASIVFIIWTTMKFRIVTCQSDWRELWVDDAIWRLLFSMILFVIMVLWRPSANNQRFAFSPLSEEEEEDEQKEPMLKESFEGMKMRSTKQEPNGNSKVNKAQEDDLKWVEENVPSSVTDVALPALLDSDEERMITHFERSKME
inactive: [1] 0.001 | vorinostat 0.074 | silmitasertib 0.007 | [2] -0.013 | entospletinib 0.029

TUBB4B (UniProt P68371)
active: vorinostat -0.712
inactive: [1] 0.014 | silmitasertib 0.024 | [2] -0.001 | entospletinib 0.005

TGOLN2 isoform 7 (UniProt O43493)
inactive: [1] -0.02 | vorinostat 0.089 | silmitasertib 0.055 | [2] -0.047 | entospletinib -0.019

TUBGCP2 isoform 4 (UniProt Q9BSJ2)
Chain of UniProt Q9BSJ2 (Q9BSJ2 whole entry, looked up): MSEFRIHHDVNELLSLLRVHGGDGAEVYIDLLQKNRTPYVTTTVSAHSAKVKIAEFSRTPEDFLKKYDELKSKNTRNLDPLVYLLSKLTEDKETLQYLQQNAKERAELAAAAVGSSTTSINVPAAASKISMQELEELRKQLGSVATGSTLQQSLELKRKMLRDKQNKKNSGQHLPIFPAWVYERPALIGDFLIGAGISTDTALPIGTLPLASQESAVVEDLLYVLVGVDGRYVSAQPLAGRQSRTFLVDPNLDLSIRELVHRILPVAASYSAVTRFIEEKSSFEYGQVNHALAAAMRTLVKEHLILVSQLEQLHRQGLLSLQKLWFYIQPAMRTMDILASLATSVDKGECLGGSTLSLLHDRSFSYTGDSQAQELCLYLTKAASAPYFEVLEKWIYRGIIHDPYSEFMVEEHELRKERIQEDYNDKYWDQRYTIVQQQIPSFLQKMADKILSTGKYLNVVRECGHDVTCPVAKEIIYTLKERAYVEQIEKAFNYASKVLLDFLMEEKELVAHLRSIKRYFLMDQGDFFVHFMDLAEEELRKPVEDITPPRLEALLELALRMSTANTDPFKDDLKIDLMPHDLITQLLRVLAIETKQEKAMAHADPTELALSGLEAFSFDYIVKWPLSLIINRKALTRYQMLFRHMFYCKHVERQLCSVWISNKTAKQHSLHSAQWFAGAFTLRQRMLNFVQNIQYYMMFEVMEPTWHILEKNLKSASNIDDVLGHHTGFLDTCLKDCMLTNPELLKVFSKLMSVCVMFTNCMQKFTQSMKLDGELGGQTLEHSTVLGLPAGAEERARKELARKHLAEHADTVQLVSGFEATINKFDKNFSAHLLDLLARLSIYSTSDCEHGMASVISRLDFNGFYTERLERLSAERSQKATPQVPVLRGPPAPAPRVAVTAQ
active: vorinostat -0.32
inactive: [1] 0.03 | silmitasertib 0.051 | [2] 0.046 | entospletinib 0.042

UBIAD1 (UniProt Q9Y5Z9)
inactive: [1] -0.061 | vorinostat 0.042 | silmitasertib 0.04 | [2] 0.032 | entospletinib 0.058

TRAPPC6A isoform 2 (UniProt O75865)
Chain of UniProt O75865 (O75865 whole entry, looked up): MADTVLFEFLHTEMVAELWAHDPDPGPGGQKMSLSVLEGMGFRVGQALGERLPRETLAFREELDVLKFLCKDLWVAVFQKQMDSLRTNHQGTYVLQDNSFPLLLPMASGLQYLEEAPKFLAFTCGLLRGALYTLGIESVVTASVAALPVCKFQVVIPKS
inactive: [1] -0.048 | vorinostat -0.038 | silmitasertib 0.013 | [2] -0.002 | entospletinib -0.157

UBP1 (UniProt Q9NZI7)
inactive: [1] -0.002 | vorinostat -0.182 | silmitasertib 0.008 | [2] -0.01 | entospletinib -0.002

TRNAU1AP (UniProt Q9NX07)
inactive: [1] 0.079 | vorinostat -0.178 | silmitasertib 0.026 | [2] -0.017 | entospletinib -0.047
